This note sets out measurements from PubChem BioAssay.

The test system of experiment [1] is Plasmodium falciparum Sir2 (PF13_0152, Sir2A). The experiment can be described thus: pfSir2 binders on small-molecule microarrays, primary screen, biochemical, small-molecule microarray, 635 nm fluorescence (AID 1098).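 Further: score merges spot fluorescence intensity with its signal-to-noise ratio.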 The conditions noted are these: small-molecule microarray binding, fluorescence 635 nm; higher = more signal.
A short description of experiment [2]: small-molecule microarray binders of probe aDKK1, primary screen, biochemical, biotinylated probe, 635/667 nm fluorescence (AID 1099).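 Further: score merges 667nm spot fluorescence with signal to noise across triplicate slides.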 The conditions noted are these: higher = more signal.
Experiment [3] is described as follows: small-molecule microarray binders of probe aCHRDL2, primary screen, biochemical, biotinylated probe, 635/667 nm fluorescence (AID 1100). Particulars: higher = more signal.
A short description of experiment [4]: splicing luciferase reporter signal modulators, primary screen, spliceosome inhibition project, cell-based, HEK293, splice +/- reporter (AID 1101).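 Further: HEK293 cells carrying a splicing-competent luciferase reporter gene; test concentration not given here.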 Particulars: luminescence, 24 h, higher = more signal, called active from +8 up or from −8 down. On the technique in general: A reporter such as luciferase makes a cellular process visible.
The target of experiment [5] is Fibroblast growth factor 10 (Homo sapiens) (UniProt O15520). Description: FGF10 binders on small-molecule microarrays, primary screen, biochemical, small-molecule microarray, 635 nm fluorescence (AID 1102). Particulars: FGF10 binding, fluorescence 635 nm, higher = more signal.
For experiment [6], the system named is glycogen synthase kinase-3 (GSK3A per assay name; protocol says GSK3B). The experiment can be described thus: GSK3 binders on small-molecule microarrays, primary screen, biochemical, small-molecule microarray, 635 nm fluorescence, GSK3A (AID 1103). Further: the record names both GSK3A and GSK3B. Particulars: small-molecule microarray binding, fluorescence 635 nm; higher = more signal.
Experiment [7] has as its target Epidermal growth factor receptor (Homo sapiens) (UniProt P00533). The experiment can be described thus: EGFR binders on small-molecule microarrays, primary screen, biochemical, small-molecule microarray, 635 nm fluorescence (AID 1104).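 Further: score merges 667 nm emission intensity with spot signal to noise over triplicate slides.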 Particulars: EGFR binding, higher = more signal.
In experiment [8] the target is Follistatin-related protein 3 (Homo sapiens) (UniProt O95633). Description: FSTL3 binders on small-molecule microarrays, primary screen, biochemical, small-molecule microarray, 635 nm fluorescence (AID 1105).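 Further: score merges emission near 667 nm and signal to noise per printed spot across three slides.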 Particulars: FSTL3 binding, higher = more signal.
Experiment [9] concerns the target Dickkopf-related protein 1 (Homo sapiens) (UniProt O94907). The experiment can be described thus: DKK1 binders on small-molecule microarrays, primary screen, biochemical, small-molecule microarray, 635 nm fluorescence scan (AID 1106).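 Further: score merges emission near 667 nm with signal to noise over three replicate slides.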 The conditions noted are these: DKK1 binding, higher = more signal.
The test system of experiment [10] is Inhibin beta A chain (activin A). Description: INHBA (activin A) binders on microarrays, primary screen, biochemical, small-molecule microarray, 635 nm fluorescence scan (AID 1107).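 Further: mouse activin A protein probed at 4.33 µg/mL on printed slides; score merges bound-protein fluorescence near 667 nm with spot signal-to-noise.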 The conditions noted are these: small-molecule microarray binding, higher = more signal.
Experiment [11] has as its system Human papillomavirus type 1a protein E7 (residues 44-93). The experiment can be described thus: HPV1a E7 fragment binders on microarrays, primary screen, biochemical, small-molecule microarray, residues 44-93, 635 nm fluorescence (AID 1108).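 Further: E7 fragment applied at 1 µg/mL in TBST for 1 h at 4 C; score combines spot fluorescence with its signal to noise ratio.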 The conditions noted are these: small-molecule microarray binding, fluorescence 635 nm; higher = more signal.
Experiment [12] can be described thus: modulators of HCV replicon luciferase signal, primary screen, HCV replication inhibitor project, Huh7 cells, luciferase reporter (AID 1109).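 Further: huh7 hepatoma cells harbouring a luciferase neomycin HCV replicon reporter; luciferase luminescence as measure of HCV replicon replication; test concentration not given here.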 The conditions noted are these: 48 h, higher = more signal. In general terms: In antiviral work, replicon cells carry a viral genome segment that copies itself.
Experiment [13] addresses Left-right determination factor 2 (Homo sapiens) (UniProt O00292). The experiment can be described thus: LEFTY2 binders on small-molecule microarrays, primary screen, biochemical, small-molecule microarray, 635 nm fluorescence scan (AID 1110). Particulars: LEFTY2 binding, higher = more signal.
Experiment [14] deals with Calmodulin-1 (Homo sapiens) (UniProt P0DP23). Description: CALM1 binders on microarrays, EGTA buffer, profiling panel, biochemical, small-molecule microarray, Cy5-labelled CALM1 (AID 1111).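 Further: labelled calmodulin applied in Tris saline Tween buffer holding calcium plus EGTA and DTT.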 Particulars: Cy5-CALM1 binding fluorescence, higher = more signal.
Experiment [15] has the same target. The experiment can be described thus: calcium-bound CALM1 binders on microarrays, profiling panel, artefact control for SMM control-protein annotation, biochemical, small-molecule microarray, Cy5-labelled CALM1, plus calcium (AID 1112).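 Further: score merges spot fluorescence with signal to noise from triplicate slides.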 Particulars: Cy5-CALM1 binding fluorescence, higher = more signal.
Experiment [16] can be described thus: small-molecule microarray binders of probe aWnt5a, primary screen, biochemical, biotinylated probe, 635/667 nm fluorescence (AID 1113).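 Further: score merges 667 nm fluorescence intensity with signal-to-noise per printed feature.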 Particulars: higher = more signal.
Experiment [17] can be described thus: small-molecule microarray binders of probe aShh, primary screen, biochemical, biotinylated probe, 635/667 nm fluorescence (AID 1114).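 Further: probe is biotin-labelled aShh protein from a stem cell growth factor screen; measures binding of labelled protein to compounds printed on the slide; score merges feature fluorescence at 667 nm with signal-to-noise.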 The conditions noted are these: higher = more signal.
Experiment [18] is described as follows: small-molecule microarray binders of probe aNog, primary screen, biochemical, biotinylated probe, 635/667 nm fluorescence (AID 1115).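 Further: probe is biotinylated aNog protein used at 0.15 µg/mL for 1 h at 4 C; z-score combines 667 nm fluorescence of each spot with its signal to noise.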 Particulars: higher = more signal.
Experiment [19] has as its target Torsin-1A-interacting protein 1 (Homo sapiens) (UniProt Q5JTV8). Description: LAP1 binders from COS7 cell lysate, primary screen, small-molecule microarray, 635/667 nm fluorescence (AID 1116). Particulars: COS7-hLAP1 lysate binding, 635 nm fluorescence, higher = more signal.
Experiment [20] deals with Alpha-bungarotoxin (Bungarus multicinctus) (UniProt P60615). Description: alpha-bungarotoxin binders on microarray, profiling panel, artefact control for SMM control protein annotation, biochemical, small-molecule microarray, Alexa647 label, 635/667 nm fluorescence (AID 1117). Particulars: alpha-BTX-A647 binding fluorescence, higher = more signal.

“And” between values parts separate entries of the source, which are not always exact repeats. Equal values may be shown once. The source made the active and inactive calls.

Chain of Alpha-bungarotoxin (Bungarus multicinctus) (P60615 whole entry, looked up): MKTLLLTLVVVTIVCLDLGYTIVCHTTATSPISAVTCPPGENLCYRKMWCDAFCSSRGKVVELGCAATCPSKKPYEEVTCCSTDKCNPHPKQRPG
Chain of Torsin-1A-interacting protein 1 (Homo sapiens) (Q5JTV8 whole entry, looked up): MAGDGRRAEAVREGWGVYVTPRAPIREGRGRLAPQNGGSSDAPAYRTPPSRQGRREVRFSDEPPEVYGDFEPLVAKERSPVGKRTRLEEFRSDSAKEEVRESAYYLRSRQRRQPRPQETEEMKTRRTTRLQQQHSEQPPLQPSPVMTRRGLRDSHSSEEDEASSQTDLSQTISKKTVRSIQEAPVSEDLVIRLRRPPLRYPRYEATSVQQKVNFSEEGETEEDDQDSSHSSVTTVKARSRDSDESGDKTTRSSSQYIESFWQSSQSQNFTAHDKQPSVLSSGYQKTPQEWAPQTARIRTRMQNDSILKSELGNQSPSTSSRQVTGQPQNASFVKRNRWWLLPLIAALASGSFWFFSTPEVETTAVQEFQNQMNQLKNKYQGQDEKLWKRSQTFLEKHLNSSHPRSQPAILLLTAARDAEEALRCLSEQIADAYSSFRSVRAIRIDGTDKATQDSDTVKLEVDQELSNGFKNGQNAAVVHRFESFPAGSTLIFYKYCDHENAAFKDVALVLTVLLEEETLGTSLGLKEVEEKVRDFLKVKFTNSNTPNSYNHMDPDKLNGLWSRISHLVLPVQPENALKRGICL
Chain of Follistatin-related protein 3 (Homo sapiens) (O95633 whole entry, looked up): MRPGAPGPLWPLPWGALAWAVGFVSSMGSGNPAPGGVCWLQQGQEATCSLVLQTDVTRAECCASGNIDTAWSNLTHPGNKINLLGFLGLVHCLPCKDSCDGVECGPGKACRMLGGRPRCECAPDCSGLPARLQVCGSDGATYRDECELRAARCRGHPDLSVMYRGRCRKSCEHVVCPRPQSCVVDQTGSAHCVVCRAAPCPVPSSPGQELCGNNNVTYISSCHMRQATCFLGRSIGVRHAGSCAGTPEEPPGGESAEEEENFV
Chain of Fibroblast growth factor 10 (Homo sapiens) (O15520 whole entry, looked up): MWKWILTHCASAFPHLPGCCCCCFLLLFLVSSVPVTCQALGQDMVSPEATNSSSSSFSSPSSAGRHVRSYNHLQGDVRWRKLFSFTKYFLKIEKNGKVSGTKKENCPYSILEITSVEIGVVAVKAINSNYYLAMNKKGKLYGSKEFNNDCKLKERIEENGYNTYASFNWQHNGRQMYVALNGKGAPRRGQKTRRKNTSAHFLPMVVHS
Chain of Epidermal growth factor receptor (Homo sapiens) (P00533 whole entry, looked up): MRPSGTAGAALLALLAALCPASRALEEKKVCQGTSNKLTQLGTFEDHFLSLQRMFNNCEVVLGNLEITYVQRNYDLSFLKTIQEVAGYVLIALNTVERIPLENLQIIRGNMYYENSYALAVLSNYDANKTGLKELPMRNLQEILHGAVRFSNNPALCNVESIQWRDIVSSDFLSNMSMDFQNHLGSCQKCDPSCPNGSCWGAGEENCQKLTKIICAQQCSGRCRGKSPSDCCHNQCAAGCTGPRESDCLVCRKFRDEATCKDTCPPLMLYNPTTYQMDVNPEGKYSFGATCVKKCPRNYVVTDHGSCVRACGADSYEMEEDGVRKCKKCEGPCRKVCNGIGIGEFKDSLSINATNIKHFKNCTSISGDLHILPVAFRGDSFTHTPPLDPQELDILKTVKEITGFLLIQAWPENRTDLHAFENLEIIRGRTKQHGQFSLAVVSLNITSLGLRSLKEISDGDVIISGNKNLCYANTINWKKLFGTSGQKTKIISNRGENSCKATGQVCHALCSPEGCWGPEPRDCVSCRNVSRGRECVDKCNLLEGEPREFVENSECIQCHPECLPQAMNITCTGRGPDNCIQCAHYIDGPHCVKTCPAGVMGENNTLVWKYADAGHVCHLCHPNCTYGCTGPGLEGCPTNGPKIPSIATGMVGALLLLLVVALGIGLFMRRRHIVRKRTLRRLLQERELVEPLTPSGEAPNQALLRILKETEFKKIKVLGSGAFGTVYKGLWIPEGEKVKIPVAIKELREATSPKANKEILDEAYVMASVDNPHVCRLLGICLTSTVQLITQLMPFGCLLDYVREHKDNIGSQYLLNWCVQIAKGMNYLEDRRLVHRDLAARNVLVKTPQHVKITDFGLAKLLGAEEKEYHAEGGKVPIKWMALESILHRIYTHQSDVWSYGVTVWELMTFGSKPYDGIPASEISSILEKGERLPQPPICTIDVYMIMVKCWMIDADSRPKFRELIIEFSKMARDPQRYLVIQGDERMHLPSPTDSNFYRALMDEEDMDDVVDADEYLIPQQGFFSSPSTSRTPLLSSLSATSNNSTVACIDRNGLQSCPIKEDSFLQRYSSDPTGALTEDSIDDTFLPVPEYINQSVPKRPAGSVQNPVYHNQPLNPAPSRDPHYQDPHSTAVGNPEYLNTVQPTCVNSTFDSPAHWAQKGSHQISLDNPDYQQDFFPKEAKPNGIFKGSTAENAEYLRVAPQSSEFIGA
Chain of Dickkopf-related protein 1 (Homo sapiens) (O94907 whole entry, looked up): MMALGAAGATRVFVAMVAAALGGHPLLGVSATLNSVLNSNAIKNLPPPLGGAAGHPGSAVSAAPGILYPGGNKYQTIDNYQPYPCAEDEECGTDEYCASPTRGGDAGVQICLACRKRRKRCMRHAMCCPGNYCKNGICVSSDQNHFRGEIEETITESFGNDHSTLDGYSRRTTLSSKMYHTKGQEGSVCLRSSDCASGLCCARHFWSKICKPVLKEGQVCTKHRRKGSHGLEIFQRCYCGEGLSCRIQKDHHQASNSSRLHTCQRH
Chain of Left-right determination factor 2 (Homo sapiens) (O00292 whole entry, looked up): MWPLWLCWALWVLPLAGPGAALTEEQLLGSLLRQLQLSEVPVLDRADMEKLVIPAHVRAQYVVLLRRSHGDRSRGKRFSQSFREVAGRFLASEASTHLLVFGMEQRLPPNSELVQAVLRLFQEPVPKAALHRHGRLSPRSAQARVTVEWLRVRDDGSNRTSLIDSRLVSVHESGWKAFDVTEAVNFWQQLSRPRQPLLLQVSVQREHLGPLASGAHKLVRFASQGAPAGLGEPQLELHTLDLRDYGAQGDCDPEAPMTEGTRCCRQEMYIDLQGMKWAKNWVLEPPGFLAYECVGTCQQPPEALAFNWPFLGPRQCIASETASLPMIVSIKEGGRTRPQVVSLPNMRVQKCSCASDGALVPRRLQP

For the compound `C[C@@]1([C@@H](NC(=O)Cc2ccccc2)c2ccc(-c3ccccc3)cc2)C[C@H]1C1CCCCC1`, the composite z-score in experiment [1] is 0.334 and 0.359 and 0.301; in experiment [2], 1.14 and 1.83 and -0.112; in experiment [3], 0.775 and 1.08 and 0.538; in experiment [5], 0.543 and 0.838 and 0.0825; in [6], 0.271 and 0.234 and 0.826; in experiment [7] it was -0.0372 and 0.289 and -0.265. Besides, the composite z-score in experiment [8] is -0.008 and -0.172 and 0.156; in [9] it was -0.193 and -0.286 and -0.719; in [10], 1.3 and 1.08 and 0.556; in experiment [11], 0.208 and 0.778 and 1.16; in experiment [13], -0.109 and -0.069 and 0.118; in [14], 1.7 and 1.95 and 1.63. The composite z-score was 1.26 and 1.28 and 0.753 in experiment [15]; 0.631 and 1.04 and 0 in experiment [16]; 2.22 and 2.04 and -0.493 in experiment [17]; 0.292 and 1.37 and 1.17 in [18]; -0.288 and -0.307 and 0.775 in [19]; 1 and 0.582 and 1.93 in experiment [20]. Moreover, the z-score in [4] was -4.09 (inactive) and -1.68 (inactive) and 0.868 (inactive); in experiment [12], -2.39 and -1.33 and -0.271.
Consider `O=c1n(-c2ccccc2)c(=O)n2n1CC[C@@H]1C(=NOC[C@@H](O)COCc3ccco3)[C@H]3O[C@H]3[C@@H](O)[C@@H]12`, for which the composite z-score was 0.981 and 1.38 in experiment [1]; -0.418 and -0.503 in experiment [2]; -0.929 and -0.662 in [3]; 0.526 and -0.556 in [5]; 0.605 and -0.449 in [6]; 0.634 and 0.518 in experiment [7]. Moreover, the composite z-score was 0.973 and 0.426 in experiment [8]; 1.24 and 0.48 in experiment [9]; 0.467 and 0.442 in experiment [10]; 0.334 and -1.78 in experiment [11]; 0.549 and 0.474 in experiment [13]; -0.288 and -0.601 in [14]. Besides, the composite z-score in experiment [15] is -1.31 and -0.958; in experiment [16], -0.0659 and -0.0276; in experiment [17], -0.367 and -0.0035; in experiment [18] it was -0.261 and -0.0733; in experiment [19], 0.721 and 0.223; in [20], 0.719 and 0.0807. In addition, the z-score is -1.51 (inactive) and 0.0711 (inactive) in experiment [4]; 0.273 and -3.95 in experiment [12].
Take `C=CCN(C(=O)C1N(c2c(Cl)cccc2CO)C(=O)C2C(C(=O)O)C3C=CC21O3)c1ccc(OC)cc1` (stereo not given): the composite z-score was 1.51 and -0.251 in experiment [1]; -0.0248 and -0.257 in [2]; 0.804 and 0.73 in [3]; -1.56 and -2.01 in experiment [5]; -1.29 and -0.754 in experiment [6]; -1.86 and -2.26 in [7]. Besides, the composite z-score in experiment [8] was -1.4 and -2.14; in experiment [9], -1.99 and -2.35; in experiment [10], -1.12 and -3.24; in [11], -0.716 and -1.82; in [13], -2.79 and -1.79; in experiment [14], -0.746 and -0.798. The composite z-score in experiment [15] is -0.0974 and 0.407; in [16], -0.355 and -0.242; in experiment [17], -0.487 and -0.336; in experiment [18], -0.218 and -0.24; in [19], -0.809 and -0.822; in experiment [20], -0.64 and -2.45. Moreover, the z-score in experiment [4] was -1.1 (inactive) and -0.88 (inactive); in [12], -1.14 and -0.0856.
Regarding `C[C@@H](c1ccccc1)N1C(=O)[C@H]2[C@H]3[C@H](O)[C@H](O)CC(=O)[C@@H]3CC[C@H]2C1=O`, the composite z-score in experiment [1] was 0.11; in [2], -0.152; in [3], -0.706; in experiment [5], 0.685; in [6], 0.59; in [7] it was 0.43. The composite z-score in experiment [8] is 0.599; in [9] it was 0.943; in experiment [10], -0.838; in experiment [11], 0.189; in [13] it was 0.574; in experiment [14] it was 0.377. In addition, the composite z-score in experiment [15] was -0.241; in experiment [16], -0.119; in [17] it was 0.163; in [18], -0.387; in [19], 0.49; in [20], -0.0104. Also, the results for the z-score in [4] and in experiment [12] were -1.26 (inactive) and 0.265, respectively.
On to `C=C[C@@H](C)[C@H](O)c1ccc(O)c2ccccc12`, for which the composite z-score was 1.09 and 0.905 in experiment [1]; -0.493 and -0.379 in [2]; -0.289 and 0.255 in experiment [3]; -0.309 and -0.862 in experiment [5]; -0.347 and -0.958 in experiment [6]; 0.617 and -0.987 in experiment [7]. In addition, the composite z-score in experiment [8] is 0.294 and -0.579; in [9], 0.481 and -0.33; in [10], 1.53 and 1.13; in experiment [11], -0.54 and -1.74; in [13], 0.265 and -0.863; in experiment [14], -1.27 and -1.29. In addition, the composite z-score is -1.21 and -1.19 in experiment [15]; -0.224 and -0.283 in [16]; -0.0035 and -0.0709 in experiment [17]; -0.157 and -0.299 in [18]; -0.444 and -0.659 in experiment [19]; -0.286 and -0.508 in experiment [20]. Besides, the z-score in experiment [4] is 0.126 (inactive) and 0.292 (inactive); in [12], -0.857 and -0.0113.
